Among the data in PubChem BioAssay (Tox21) are Potency values, retold here.

Values joined by “and” are separate entries in the source; they are usually repeats but may differ in a detail not shown here. Equal entries are not always repeated. Results filed as inconclusive are left out. Where a call stands in place of a potency, no number is given. Active and inactive are the calls of the source. The call rests on the fitted dose curve; in most records, active means well fitted inhibition curve with a large enough effect in the repeat runs; inconclusive means weak or mixed curves; inactive means no such curve, though single readings can be large or run the other way.
Potency means the concentration at half of the fitted maximal effect.

A short description of this assay: qHTS assay to identify small molecule antagonists of the thyroid receptor (TR) signaling pathway (AID 743065). Further: nearly all actives have a fitted effect of over 55% in size. The conditions noted are these: GH3.TRE-Luc, T3-stimulated luciferase inhibition, 23.5 h; series mostly up to 70.3 µM. The text has this: U.S. Tox21 Program National Center for Advancing Translational Sciences [NCATS] NIH Chemical Genomics Center [NCGC] U.S. Environmental Protection Agency [EPA] National Institutes of Environmental Health Sciences [NIEHS] National Toxicology Program [NTP] U.S. Food and Drug Administration [FDA] Tox21 Assay Overview: Thyroid receptor (TR), a nuclear hormone receptor, plays an important role in development, proliferation, differentiation, metabolism, brain function, and cardiovascular system. […] To profile the Tox21 10K compound library in TR signaling, a cell-based GH3-TRE-Luc assay (GH3.TRE-Luc cell line, developed by the laboratory of Dr. Albertinka J. Murk, Wageningen University) was used to measure the inhibition of TR. GH3 (rat pituitary tumor) cells stably expressing a TR activity sensor consisting of two TR response elements and a luciferase reporter gene.
Tox21 Assay Protocol Summary: GH3.TRE-Luc cells were dispensed at 1500 cells/4 uL/well into 1536-well white solid bottom plates using a Multidrop Combi dispenser (Thermo Fisher Scientific Inc., Waltham, MA). After the assay plates were incubated at 37 C for 4 hours, 23 nL of library compound or DMSO controls was transferred to the assay plates by a pintool station (Kalypsys, San Diego, CA), followed by addition of 1 ul of T3 (1 nM, final concentration in the wells) to stimulate TR transactivation. The assay plates were incubated at 37 C for 23.5 h, and then 1 uL of CellTiter-Fluor reagent (Promega, Madision, WI) of measuring cytotoxicity was added to each well using a Bioraptr Flying Reagent Dispenser (FRD) workstation (Beckman Coulter, Indianapolis, IN, USA). The plates were incubated at 37 C and 5% CO2 for additional 30 min, and fluorescence intensity was measured by a ViewLux plate reader (PerkinElmer, Shelton, CT). For measuring luciferase reporter gene activity, 4 uL of ONE-Glo Luciferase Assay reagent (Promega) was added to each well using a Bioraptr FRD (Beckman Coulter), followed by 30 min incubation at room temperature. The luminescence intensity of plates was recorded by a ViewLux plate reader (PerkinElmer, Shelton, CT).
With `COC(=O)/C=C/c1ccccc1`, the Potency entry is “inactive”.

As for `CN(C)c1ccc(C(=C2C=CC(=[N+](C)C)C=C2)c2ccccc2)cc1`, the Potency is 6.68 µM (active) and 48.6 nM (active).

As for `CC(=O)CC(C)=O`, the Potency result is “inactive”. In the case of `CC1COc2c(N3CCN(C)CC3)c(F)cc3c(=O)c(C(=O)O)cn1c23` (stereo not given), the Potency result was “inactive”. Take `CC[C@]1(O)C[C@@H]2CN(CCc3c([nH]c4ccccc34)[C@@](C(=O)OC)(c3cc4c(cc3OC)N(C)[C@H]3[C@@](O)(C(=O)OC)[C@H](OC(C)=O)[C@]5(CC)C=CCN6CC[C@]43[C@@H]65)C2)C1`: the Potency is 75 nM (active) and 42.2 nM (active). On to `CC(=O)OCC1=C(C(=O)O)N2C(=O)[C@@H](NC(=O)Cc3cccs3)[C@H]2SC1`, for which the Potency entry was “inactive”. Then `CC(C)(C)NCC(O)c1cc(O)cc(O)c1` (stereo not given), with “inactive”. With `CC1=CC(=O)c2ccccc2C1=O`, the Potency was 21.1 µM (active) and 13.7 µM (active). Take `Cc1cc(C(C)(C)C)c(O)c(C(C)(C)C)c1`: the Potency result was “inactive”. With `Cc1ccnc2c1NC(=O)c1cccnc1N2C1CC1`, the Potency result was “inactive”.

With `O=C(Nc1ccccc1SSc1ccccc1NC(=O)c1ccccc1)c1ccccc1`, the Potency is 21.8 µM (active) and 48.6 µM (active). Then `CCCCCCCCCCCCCCCCCl`, with “inactive”; and `C1COC(NC(C2CC2)C2CC2)=N1`, with 29.8 µM (active). As for `CCCOC(=O)c1cc(O)c(O)c(O)c1`, the Potency result was “inactive”. Take `CC(C)C(=O)c1c(C(C)C)nn2ccccc12`: the Potency entry is “inactive”.

With `Oc1c(Cl)cc(Cl)c(Cl)c1Cc1c(O)c(Cl)cc(Cl)c1Cl`, the Potency is 10.6 µM (active) and 2.43 µM (active) and 1.93 µM (active). Then `O=C(O[C@@H]1Cc2c(O)cc(O)cc2O[C@@H]1c1cc(O)c(O)c(O)c1)c1cc(O)c(O)c(O)c1`, with 27.4 µM (active) and 26.3 µM (active). Take `NC(=Nc1ccccc1)Nc1ccccc1`: the Potency entry is “inactive”. Then `CCOc1ccccc1C(N)=O`, with “inactive”; and `CCN(CC)CCOc1ccc(/C(=C(\Cl)c2ccccc2)c2ccccc2)cc1`, with 6.68 µM (active) and 7.86 µM (active). Consider `CNC1(C)C2CCC(C2)C1(C)C` (stereo not given), for which the Potency result is “inactive”. Then `CCC(=O)/C=C/C1C(C)=CCCC1(C)C` (stereo not given), with “inactive”. With `O=C(O)CP(=O)(O)O`, the Potency entry was “inactive”.

Turning to `CCCCCCC(O)CCCCCCCCCCC(=O)O` (stereo not given), the Potency result is “inactive”. Then `O=C1Nc2ccccc2C1(c1ccc(O)cc1)c1ccc(O)cc1`, with 54.5 µM (active); and `c1ccc2n[nH]nc2c1`, with “inactive”; and `CC(C)(c1ccccc1)c1ccc(Nc2ccc(C(C)(C)c3ccccc3)cc2)cc1`, with “inactive”.

Turning to `Cc1cc(OCCOCC[N+](C)(C)Cc2ccccc2)ccc1C(C)(C)CC(C)(C)C`, the Potency is 13.3 µM (active) and 10.8 µM (active).

Consider `CCCCC/C=C/CC1CC(=O)OC1=O` (stereo not given), for which the Potency entry is “inactive”. Take `Nc1cc(Cl)c(-c2cc(Cl)c(N)cc2Cl)cc1Cl`: the Potency was 1.53 µM (active) and 1.54 µM (active). For the compound `O=C(Oc1ccccc1)c1ccccc1O`, the Potency result is “inactive”.

With `CC1COC(=O)O1` (stereo not given), the Potency result was “inactive”. With `CCn1cc(C(=O)O)c(=O)c2cc(F)c(N3CCNC(C)C3)c(F)c21` (stereo not given), the Potency entry is “inactive”. Turning to `Oc1c(Cl)cc(Cl)cc1Sc1cc(Cl)cc(Cl)c1O`, the Potency was 8.63 µM (active) [middle of 4 runs]. Regarding `COc1nc(C)nc(Cl)c1NC1=NCCN1`, the Potency entry is “inactive”. Then `Nc1nc(=S)c2[nH]cnc2[nH]1`, with “inactive”.

Regarding `CCCCN(CCO)CCCC`, the Potency result is “inactive”. Regarding `CCCCCCCCCCCCc1ccccc1O`, the Potency was 13.7 µM (active).

As to `CC(=O)OCCOCCOCCOC(C)=O`, the Potency entry is “inactive”. Regarding `Nc1ccc2cc3ccccc3cc2c1`, the Potency result is “inactive”.
